Hits are enriched below; roughly 0.9% of the tested compounds scored in any of these assays.
HIV TAR-Tat – HIV-1 TAR-Tat binding disruption; z-score (concentration not given with the values); HIV-1 TAR RNA, Tat peptide displacement FRET; active compounds read high; 0.6% of 100,000 active; AID 1259389; active = z-score of 3 or more in at least 2 runs
CDC25B CDK2 inh – human CDC25B-CDK2/CyclinA binding inhibition | P30305+P24941 | HTRF CDC25B-CDK2/CyclinA binding, anti-His/anti-Flag; active compounds read high | z-score (test concentration not listed) | 0.72% of 94,000 active | AID 1259370; in the data active = z-score above about 3.2
* = called active by the depositor; . = no result shown.

SMILES	HIV TAR-Tat	CDC25B CDK2 inh
CSc1ccc(/C=C/c2nc(=O)c3ccccc3o2)cc1	-0.65	-0.74
CC1CCCN(c2cc(NCC(=O)O)c3c4c(onc24)-c2ccccc2C3=O)C1 (centres undefined)	-5.96	3.04*
CCc1cc2c3c([nH]c2cc1S(=O)(=O)Nc1ccc(F)cc1F)CCCC3=O	0.42	.
CC(CS(=O)(=O)c1ccc2c(c1)NC(=O)CS2)C(=O)NCc1ccco1 (centres undefined)	5.27*	.
Cn1c(SCc2ccc(F)cc2)nc(=O)c2c1NC(=O)CC2c1cccc(O)c1 (centres undefined)	-0.43	-1.23
Fc1ccccc1-c1ccc(CNCC2CCCO2)o1 (centres undefined)	1.06	.
COc1ccc(C2CC(=O)N3CN(C(C)c4ccccc4)CSC3=C2C#N)cc1 (centres undefined)	-1.92	5.31*
CCN(CC)S(=O)(=O)c1ccc2c(c1)CC(C(=O)NC1CCCC1)N2C(C)=O (centres undefined)	1.05	.
NCCn1c(-c2ccncc2)nc2cccnc21	-8.19	.
O=C1c2ccccc2-c2onc3c(N4CCOCC4)cc(NCCO)c1c23	-4.51	0.79
C=CCSc1nc2c(c(=O)[nH]1)C(c1cc(F)cc(F)c1)CC(=O)N2 (centres undefined)	-0.27	-1.42
O=C(CN1C(=O)c2ccc([N+](=O)[O-])cc2C1=O)Nc1ccc2ccccc2c1	.	6.69*
Cc1cc2c(N)cccc2nn1	.	17.2*
O=C(Cc1ccc(NC(=O)N2CCSc3ncccc32)cc1)Nc1ccc(Br)cc1	0.53	16.1*
COc1cc(-c2nc(-c3ccccc3)c(-c3ccccc3)[nH]2)ccc1O	.	-0.82
COC(=O)c1cc(NC(=O)c2cc(C(=O)OC)cc([N+](=O)[O-])c2)cc(C(=O)OC)c1	.	-1.68
CCOC(NC(=O)Nc1ccc(Br)cc1)(C(F)(F)F)C(F)(F)F	.	-2.5
Cc1nnsc1C(=O)Nc1ccc(S(=O)(=O)Nc2onc(C)c2C)cc1	4.39	-1.74
COc1ccc(CN2CSC3=C(C#N)C(c4cccs4)CC(=O)N3C2)cc1 (centres undefined)	-0.08	3.99*
COc1ccccc1Nc1nc(-c2c(C)nc3ccccn23)cs1	2.5	-1.83
COc1ccc(/C=C(\C#N)C(N)=S)cc1	.	1.55
CC1CN(C(=O)Nc2ccc(F)cc2)c2cc(Cl)ccc2O1 (centres undefined)	0.53	-2.58
O=C(O)c1ccc([C@@H]2Nc3c(F)cccc3[C@@H]3C=CC[C@@H]32)cc1	9.39*	2.16
COC(=O)c1c(NC(=O)c2cc(-c3ccc4c(c3)OCCO4)on2)sc2c1CCCC2	1.89	-1.97
Cc1ccc(C(=O)O)cc1N1C(=O)c2ccc(C(=O)c3ccc4c(c3)C(=O)N(c3cc(C(=O)O)ccc3C)C4=O)cc2C1=O	.	-1.08
SMILES	HIV TAR-Tat	CDC25B CDK2 inh
Cc1ccc(C2CC(=O)N3CN(CCc4ccccc4)CSC3=C2C#N)cc1 (centres undefined)	-0.62	2.66
Cc1ssc(=S)c1-c1ccccc1	.	5.7*
Cc1ccc2c(=O)c(C(=O)c3ccc(F)cc3)c[nH]c2n1	-1.97	.
O=c1[nH]c2ccc(Nc3cc(N4CCOCC4)ncn3)cc2[nH]1	0.27	8.21*
CN(C(=O)CSc1nc(-c2ccccc2)nc2cc(=O)[nH]n12)c1ccccc1	1.6	.
N#CC1=C2SCN(Cc3cccnc3)CN2C(=O)CC1c1ccc(F)cc1 (centres undefined)	1.05	0.53
CSc1sc(C(=O)NC(=O)Nc2ccc(Cl)cc2)c2c1-c1nocc1CC2	.	12.8*
Cc1ccc2nc(-n3nc(C)c4c3NC(=O)CC4c3cccs3)sc2c1 (centres undefined)	1.56	.
c1ccc(N(c2ccccc2)c2nc(-n3cnc4ccccc43)nc(-n3cnc4ccccc43)n2)cc1	.	-2.51
Nc1ncc(C2=C(Cl)C(O)C(Cl)=C(Cl)C2O)s1 (centres undefined)	.	20.3*
CN1C(=O)CSc2ccc(NC(=O)NCc3ccc(F)cc3)cc21	-0.54	1.95
c1ccc(-c2c3ssnc-3c3ccccc23)cc1	.	16.8*
CCC(=O)Nc1ccc2nc3c(=O)[nH]c(=O)[nH]c3nc2c1	-4.73	2.87
O=C(CSc1nnc(-c2ccncc2)o1)Nc1nc2ccccc2s1	1.49	-0.01
COc1ccc(-n2nc3ccc(N)cc3n2)cc1Cl	16.1*	1.96
COC(=O)C(N)Cc1ccc(O)c(O)c1 (centres undefined)	-0.49	-2.17
CC(C)CNCC1COC2(CCCCC2)O1 (centres undefined)	.	-1.46
O=C(Nc1ccc2c(c1)OCCO2)NC(c1ccccc1)c1nnc(-c2ccc(Cl)cc2)o1 (centres undefined)	1.19	.
COc1ccc2c(c1)CC(NC(=O)Nc1ccc(F)cc1F)CO2 (centres undefined)	1.44	.
CN1CCN(c2cc(N3CCCCC3)c3c4c(onc24)-c2ccccc2C3=O)CC1	-5.95	5.56*
Cc1oc2ccc(NS(=O)(=O)c3ccc(Cl)cc3)cc2c1C(=O)O	23.2*	3.91
CCOCCCNc1ncc2c(n1)CC(c1ccco1)CC2=O (centres undefined)	.	-0.75
Clc1ccc(OCCn2c(/C=C/c3ccco3)nc3ccccc32)cc1	-5.79	0.11
Cc1cc(Nc2ccccc2)n2ncc(-c3ccc(F)cc3)c2n1	-0.07	2.29
Cc1cc(C(=O)C(=O)Nc2nnc(-c3ccco3)s2)c(C)n1-c1ccccc1Cl	33.1*	-1.15
SMILES	HIV TAR-Tat	CDC25B CDK2 inh
Cc1ccc(NC(=O)Nc2ccc3snnc3c2)cc1	.	-0.55
O=c1[nH]c(SCc2ccccc2F)nc2c1CCC2	0.61	-1.69
CC(C)c1nnc2sc(Cc3ccc(Cl)cc3)nn12	0.74	0.15
CC1CCC(NC(=O)C2(C)Cn3c(cc4occc43)C(=O)N2CC2CCCO2)CC1 (centres undefined)	3.01	.
Cc1nn(C(C)C(=O)NC2CCCC2)c(=O)c2cc3occc3n12 (centres undefined)	0.85	0.32
COc1ccc2cc(C(=O)Nc3ccc(F)cc3)sc(=O)c2c1OC	3.9	0.7
C=CCSc1nc2c(c(=O)[nH]1)C(c1ccc(O)c(O)c1)CC(=O)N2 (centres undefined)	18.5*	16.1*
CC1CN(C(=O)Nc2ccc(Cl)cc2)c2ccccc2O1 (centres undefined)	3.94*	.
CCOC(=O)/C(N=Nc1ccc(Br)cc1)=C(/O)CSC#N	.	-2.02
N#CC1c2ccccc2C=CN1C(=O)C1=CCCCC1 (centres undefined)	1.28	1.24
O=C1CCC(=O)N1CCCn1c2ccccc2c2nc3ccccc3nc21	1.04	14.4*
CC(C)c1ccc(C(=O)CC2(O)C(=O)Nc3ccc(Cl)cc32)cc1 (centres undefined)	0.75	-0.18
CCCN1CCN(S(=O)(=O)c2ccc3[nH]c(=O)ccc3c2)CC1	2.98	.
CSc1ccc(C2c3c(-c4c(C)cc(C)cc4O)n[nH]c3C(=O)N2CCO)cc1 (centres undefined)	-0.88	-2.23
O=C1c2ccccc2C(=O)c2c(O)c(O)cc(O)c21	3.46	.
O=C(NCCO)Nc1ccc2snnc2c1	1.79	10.8*
CCCCNc1cc(C)nc2nc(-c3ccccc3)nn12	1.97	-1.96
C[C@@H]1O[C@@H](O[C@H]2[C@H](Oc3cc(O)c4c(c3)O[C@H](c3ccc(O)cc3)CC4=O)O[C@H](CO)[C@@H](O)[C@@H]2O)[C@H](O)[C@H](O)[C@H]1O	0.91	.
Cc1ccc(CNC(=O)Cn2ncn3c(c(-n4cccc4)c4c5c(sc43)CCCC5)c2=O)cc1	11.7*	0.9
OCCCNC(=S)Nc1ccc2nc(-c3ccccc3)c(-c3ccccc3)nc2c1	.	5.86*
Cn1c(C(=O)Nc2ccc(Oc3ccccc3)cc2)cc2c(=O)n3ccccc3nc21	1.21	.
O=C1COc2cc(-c3c(NCc4ccccc4)c(=O)c3=O)ccc2N1	-0.05	.
